Assay outcomes (PubChem)
TDP43 rescue = TDP-43 toxicity inhibition in yeast; TDP-43 expressing yeast growth rescue, BacTiter-Glo, 24 h; Potency, µM (doses to about 46.1 µM), without a hit: top-dose growth rescue (activation), hits mostly activators; hit rate 1.8% among 410,000; AID 652104; also: % of control where 0% means no effect; nearly all actives have a fitted effect of over 50% in size
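In this qHTS, compounds that restore growth of yeast expressing TDP-43 appear as activators. Cells (OD600=0.02, galactose medium, raffinose-pregrown) are incubated with compound 24 hr at 30 deg C and growth is quantified by BacTiter-Glo.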
aSyn yeast inh = rescues yeast growth from alpha-synuclein toxicity; hit rate 0.14% among 370,000; Yeast expressing alpha-synuclein, growth rescue, BacTiter-Glo, 24 h; AID 652106; Potency, µM (doses to about 46.1 µM), for inactives: at the top dose growth rescue (activation), actives largely listed as activators; also: % of control where 0% means no effect; nearly all actives have a fitted effect of over 65% in size
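Screening used galactose-induced yeast with toxic alpha-synuclein levels, exposed to compound for 24 hr at 30 deg C. Cell growth, read with BacTiter-Glo luminescence, gave the measured signal.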
Abeta yeast res = A-beta toxicity reversal in yeast; Potency, µM (top dose mostly 46.1 µM), usual class: activators; yeast expressing A-beta42, growth rescue, OD600, 48 h; response scale: 0% DMSO, 100% iron-clioquinol control; hit rate 0.063% among 410,000; AID 1347071; also: nearly all actives have a fitted effect of over 55% in size
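Yeast A-beta toxicity model in growth medium with pinned compounds, 48 h at 30 C; growth read as absorbance at 600 nm. Normalized to FeCl3/clioquinol equimolar mix (positive) and DMSO (negative).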
FUS suppressor = FUS proteinopathy suppression in yeast; S. cerevisiae FUS-expressing, growth rescue, OD600, 24 h; hit rate 0.24% among 390,000; AID 1347120; Potency, µM (highest dose often 76.6 µM), usual class: activators;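 also: plate controls were DMSO vehicle for no effect and reference control for full effect; nearly all actives have a fitted effect of over 55% in size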
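Absorbance at 600 nm, taken 24hr after compound addition, measured rescue of FUS-yeast growth at 30C. Induction used 2% galactose with seeding at OD 0.005. Controls: CP55940 from 92uM final, DMSO only.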
Starred values were filed as active, the others as inactive; i = inactive; ? = inconclusive; nt = not tested or not shown; [ ] = remark or other dose. An excerpt weighted towards active compounds, which were near 2.1% of everything screened. Calls follow the shape of the dose curve; as a rule, active = well fitted curve in the direction sought with a large enough effect; inconclusive = small, poorly fitted or top-dose-only effect, or another doubt; inactive = no such curve, though single readings can be large; an effect the other way counts as inactive or inconclusive. Potency is read from the fitted curve at half-maximal effect.

SMILES | TDP43 rescue | aSyn yeast inh | Abeta yeast res | FUS suppressor
Cc1ccccc1CNC(=O)c1ccc2ccccc2n1 | 16µM* | 12% | i | i
c1ccc(-n2nnnc2-c2cccc3ccccc23)cc1 | 14µM* | 5% | i | nt
COCc1nnc(NS(=O)(=O)c2ccc(NC(C)=O)cc2)s1 | 4% | 6% | i | i
Oc1ccc(C2C[C@H]3CC[C@@H]2C3)cc1O (stereo partly specified) | 14µM* | 3% | ? | i
CC(=O)c1sc(=S)n(Cc2ccccc2)c1C | 13µM* | 0% | i | i
Nc1ccc2c(c1)C(=O)N(c1cccc3ccccc13)C2=O | 14µM* | 11% | i | i
CCCCCCCC/C=C\CCCCCCCC(=O)NCCc1ccc(O)c(O)c1 | 22µM* | ? | i | ?
CC1CCCCN1C(=O)COC(=O)c1ccc(N2CCCC2=O)cc1 (stereo unspecified) | 2% | -4% | i | i
CC(C)(C)NC(=O)NC(=O)COC(=O)CNC(=O)C1CCCCC1 | 15% | 0% | i | i
COc1ccccc1NC(=S)NC(=O)C1CC1 | ? | -12% | i | nt
CCOC(=O)CS(=O)(=O)c1nc(-c2ccc(F)cc2)cc(C(F)(F)F)n1 | 22µM* | 7% | i | i
CC(=O)C1=C(O)C(=O)N(c2ccc(F)cc2)C1c1ccc(C)cc1 (stereo unspecified) | -22% | 6% | i | i
COc1ccc(/C=N/Nc2nnc(-c3ccccc3)c(=O)[nH]2)cc1 | 0% | 2% | i | i
CCOC(=O)c1c(C)n(CC(O)c2ccccc2)c2ccc(O)cc12 (stereo unspecified) | 3% | -1% | i | i
CN(C)CC(CCCCC(CN(C)C)C(=O)c1ccccc1)C(=O)c1ccccc1 (stereo unspecified) | 6% | 0% | i | i
CC(C)(C)c1ccc(S(=O)(=O)NC(=O)C2(C)CCN2C(=O)c2cccc3ccccc23)cc1 (stereo unspecified) | 20µM* | -6% | i | i
O=C(NCCN1CCOCC1)c1ccc2ccccc2n1 | -11% | 3% | i | i
CN1C(=O)CC(=O)N(C)c2cc(S(=O)(=O)N(C)Cc3ccccc3)ccc21 | 1% | 4% | i | i
CN=C1S/C(=C\c2cccc(Cl)c2Cl)C(=O)N1C | 13µM* | 11% | i | i
CCOc1nc(Nc2ccc(Cl)cc2)nc(OCC)n1 | 11µM* | -2% | i | i
CC(C)(C)NCC(=O)N/N=C/c1ccc(OCc2ccccc2)cc1 | 22µM* | 4% | i | i
CC1(C(=O)Nc2cccc(C#N)c2)CCN1C(=O)c1ccccc1CCc1ccccc1 (stereo unspecified) | ? | -7% | i | i
Cc1cccc(NC(=O)CN2C(=O)N/C(=C/c3ccc(C)s3)C2=O)c1 | -7% | -3% | i | nt
O=C(CSc1ccc(Cl)cc1)c1ccco1 | 7% | -1% | i | i
CC1(C(=O)Nc2ccc3c(c2)OCCO3)CCN1C(=O)c1ccccc1CCc1ccccc1 (stereo unspecified) | 14µM* | 2% | i | i
SMILES | TDP43 rescue | aSyn yeast inh | Abeta yeast res | FUS suppressor
CCCC(=O)Nc1nc(-c2ccccc2)ns1 | 16µM* | -24% | i | nt
O=C1[C@@H]2CSC(c3ccc(F)cc3)N2C(=O)N1c1ccc(Cl)cc1 (stereo partly specified) | 14µM* | nt | i | i
CC(C)c1ccc(C2=CC(c3cccc(Cl)c3)n3c(nc4ccccc43)N2)cc1 (stereo unspecified) | 18µM* | nt | i | i
Nc1c(Cl)c(Cl)nc(C(=O)OCC(=O)NC2CCCCC2)c1Cl | ? | 0% | i | i
Cc1ccccc1Nc1c(-c2ccccn2)nc2c(C)cccn12 | -9% | -10% | 11µM* | i
Cc1ccc(C)c(-c2nnc(NC(=O)COc3ccccc3)o2)c1 | 14µM* | 11µM* | i | i
Cc1cccn2c(=O)c3cc(C(N)=S)c(=N)n(CCCN4CCOCC4)c3nc12 | -1% | -3% | i | i
Cn1ncc(Cl)c1C(=O)NC1C2CC3CC(C2)CC1C3 (stereo unspecified) | ? | 8% | i | i
CCOc1ccc(-c2cncc3nccn23)cc1 | 13% | 6% | i | i
CCc1nnc(NC(=O)C2Cc3ccccc3CN2S(=O)(=O)c2cccs2)s1 (stereo unspecified) | 0% | 3% | i | i
COCCCNC(=S)N/N=C/c1ccc(O)cc1O | -19% | -11% | i | i
Cn1c(-c2ccccc2)cccc1=O | -8% | -8% | i | i
Nc1nonc1-n1nnc(C(=O)N/N=C/c2ccc(O)cc2)c1COc1ccc(F)cc1 | -29% | -18% | i | i
O=[N+]([O-])c1cccc(C(=Nc2ccccc2)NO)c1 | -3% | 8% | i | i
Cc1cc(Br)c2nc(-c3ccccc3)c(Cc3cccc(Cl)c3)n2c1 | 11µM* | -7% | i | ?
COC(=O)c1ccc(OCCOc2ccccc2C)cc1 | ? | -1% | i | i
O=C1c2ccccc2C(c2nnnn2Cc2ccccc2)N1CCOc1ccccc1 (stereo unspecified) | 11µM* | 25µM* | i | i
O=C(Nc1nc(-c2ccc3c(c2)OCCO3)cs1)C1CCCC1 | 11µM* | -20% | i | i
Cc1ccc(S(=O)(=O)NCCc2ccccc2)cc1 | ? | 13% | i | i
O=C(/C=C/c1ccco1)Oc1cc(Br)cc(/C=N/NC(=O)c2ccccc2O)c1 | 7% | 22µM* | i | i
COC(=O)[C@]12C[C@H](CC(=O)NCc3cccs3)C(=O)N(Cc3cccc4ccccc34)C1=C[C@H](C(C)(C)C)O[C@@H]2C | nt | nt | nt | 10µM*
COc1ccc(C2=NOC(C(=O)NCc3ccc(F)cc3)C2)cc1 (stereo unspecified) | 4% | 3% | i | nt
Cc1ccc(N=Nc2ccc(O)c3ncccc23)cc1 | 19% | ? | ? | i
CCOc1ccc(CCN2C(=O)C(=O)N([C@@H](Cc3ccccc3)CN3CCC[C@H]3CN3C(=O)C(=O)NC[C@@H]3Cc3ccc(O)cc3)C[C@@H]2CC(C)C)cc1 | -7% | 0% | i | i
N/C(=N\OC(=O)c1ccc(Cl)cc1)c1ccc(Cl)cc1 | 7.9µM* | -23% | i | i
SMILES | TDP43 rescue | aSyn yeast inh | Abeta yeast res | FUS suppressor
CS(=O)(=O)c1ccc2nc(NC(=O)c3ccc(Cl)cc3)sc2c1 | nt | 4% | i | i
COc1cccc(C(=O)Nc2nnc(-c3ccc(F)cc3)o2)c1 | 7.1µM* | 10µM* | ? | i
C#CCOc1ccc(/C=C2/C(=O)ON=C2C)cc1Cl | ? | 2% | i | i
CC1CC1C(=O)OCC(=O)NC(=O)NC12CC3CC(CC(C3)C1)C2 (stereo unspecified) | -1% | 8% | 8.9µM* | i
COc1ccc(-c2cc(NC=O)c3ncc(-c4cccc(C(F)(F)F)c4)n3c2)c(OC)c1 | 16µM* | -6% | i | ?
Cc1cc(Br)c(NC(=O)COC(=O)C2CCCCC2)c(Br)c1 | 16µM* | 0% | i | i
